According to PubChem BioAssay (EPA / NIEHS):
Calls of active or inactive are those of the source. How the source made its calls, unless noted: active means hit-call score of the fitted dose curve at least 0.9, where 1 is the maximum; inactive means score below 0.9.

What was measured:
[1] = read-out: Protein phosphatase 2A (PPP2R4), PTPA (gene 5524); assay: LTEA_HepaRG_PPP2R4: Life Technologies and Expression Analysis (LTEA) Assay for Protein phosphatase 2A (PPP2R4) using HepaRG (AID 2283522); settings: mRNA level, 48 h; actives raise or lower the signal
Procedure, shortened: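 Gene-expression endpoint in HepaRG hepatic cells: 48 h treatment across eight half-log concentrations up to 100 uM in 0.5% DMSO. PPP2R4 mRNA by qRT-PCR, normalized to three endogenous control genes.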

[2] = read-out: Phosphatase and tensin (PTEN), PTEN (gene 5728); assay: LTEA_HepaRG_PTEN: Life Technologies and Expression Analysis (LTEA) Assay for Phosphatase and tensin (PTEN) using HepaRG (AID 2283523); settings: mRNA level, 48 h; actives raise or lower the signal
Procedure, shortened: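 Differentiated human HepaRG cells, plated 48 h then switched to serum-free induction medium, were exposed in duplicate for 48 h to eight half-log concentrations up to 100 uM in 0.5% DMSO. PTEN mRNA measured by TaqMan qRT-PCR, normalized to ACTB/GAPDH/POLR2A, bidirectional fit versus DMSO.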

[3] = read-out: solute carrier (SLC22A1), SLC22A1 (gene 6580); assay: LTEA_HepaRG_SLC22A1: Life Technologies and Expression Analysis (LTEA) Assay for solute carrier (SLC22A1) using HepaRG (AID 2283524); settings: mRNA level, 48 h; actives raise or lower the signal
Procedure, shortened: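 Human HepaRG cells were plated 48 h, switched to serum-free induction medium, then exposed in duplicate for 48 h to 8-point half-log series from 100 uM in 0.5% DMSO. SLC22A1 mRNA measured by qRT-PCR, normalized to ACTB/GAPDH/POLR2A, fitted bidirectionally versus DMSO.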

[4] = read-out: Pyruvate Dehydrogenase Kinase 4 (PDK4), PDK4 (gene 5166); assay: LTEA_HepaRG_PDK4: Life Technologies and Expression Analysis (LTEA) Assay for Pyruvate Dehydrogenase Kinase 4 (PDK4) using HepaRG (AID 2283525); settings: mRNA level, 48 h; actives raise or lower the signal
Procedure, shortened: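 Differentiated human HepaRG cells, pre-cultured 48 h, were exposed in duplicate for 48 h in serum-free induction medium to eight half-log concentrations up to 100 uM in 0.5% DMSO. PDK4 mRNA was quantified by qRT-PCR, normalized to ACTB, GAPDH and POLR2A, bidirectional fitting versus DMSO.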

[5] = read-out: NAD(P)H dehydrogenase [quinone] 1 (NQO1), NQO1 (gene 1728); assay: LTEA_HepaRG_NQO1: Life Technologies and Expression Analysis (LTEA) Assay for NAD(P)H dehydrogenase [quinone] 1 (NQO1) using HepaRG (AID 2283526); settings: mRNA level, 48 h; actives raise or lower the signal
Procedure, shortened: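 Human HepaRG hepatic cells received chemicals for 48 h in serum-free induction medium with 0.5% DMSO, up to 100 uM. Expression was assessed by TaqMan qRT-PCR against housekeeping controls and fitted bidirectionally against DMSO.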

[6] = read-out: Nuclear factor erythroid 2-related factor 2 (Homo sapiens) (UniProt Q16236); assay: LTEA_HepaRG_NFE2L2: Life Technologies and Expression Analysis (LTEA) Assay for Nuclear factor erythroid 2-related factor 2 (NFE2L2) Transcription Factor using HepaRG (AID 2283527); settings: mRNA level, 48 h; actives raise or lower the signal
Procedure, shortened: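 Differentiated human HepaRG cells in serum-free induction medium were exposed for 48 h to eight concentrations (top 100 uM, half-log dilutions, 0.5% DMSO), in duplicate. NFE2L2 mRNA was quantified by TaqMan qRT-PCR, normalized to ACTB, GAPDH and POLR2A, with bidirectional fitting versus DMSO.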

[7] = read-out: succinate dehydrogenase complex iron sulfur subunit B (SDHB), SDHB (gene 6390); assay: LTEA_HepaRG_SDHB: Life Technologies and Expression Analysis (LTEA) Assay for succinate dehydrogenase complex iron sulfur subunit B (SDHB) using HepaRG (AID 2283528); settings: mRNA level, 48 h; actives raise or lower the signal
Procedure, shortened: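 HepaRG cells (~100,000/well, plated 48 h) exposed in duplicate for 48 h in serum-free induction medium to 8-point half-log series from 100 uM in 0.5% DMSO; mRNA by qRT-PCR normalised to ACTB, GAPDH, POLR2A; bidirectional fit versus DMSO.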

[8] = read-out: Signal transducer and activator of transcription 3 (Homo sapiens) (UniProt P40763); assay: LTEA_HepaRG_STAT3: Life Technologies and Expression Analysis (LTEA) Assay for Signal transducer and activator of transcription (STAT3) using HepaRG (AID 2283529); settings: mRNA level, 48 h; actives raise or lower the signal
Procedure, shortened: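 Differentiated human HepaRG cells in serum-free induction medium were exposed in duplicate for 48 h to eight half-log concentrations up to 100 uM in 0.5% DMSO. STAT3 mRNA was quantified by TaqMan qRT-PCR, normalized to ACTB, GAPDH and POLR2A, and fitted bidirectionally against DMSO.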

[9] = read-out: solute carrier (SLCO1B1), SLCO1B1 (gene 10599); assay: LTEA_HepaRG_SLCO1B1: Life Technologies and Expression Analysis (LTEA) Assay for solute carrier (SLCO1B1) using HepaRG (AID 2283530); settings: mRNA level, 48 h; actives raise or lower the signal
Procedure, shortened: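 Human HepaRG cultures treated for 48 h with an eight-concentration half-log series topping at 100 uM; SLCO1B1 measured by qRT-PCR and fitted bidirectionally relative to DMSO.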

[10] = read-out: sulfotransferase 2A1 (SULT2A1), SULT2A1 (gene 6822); assay: LTEA_HepaRG_SULT2A1: Life Technologies and Expression Analysis (LTEA) Assay for sulfotransferase 2A1 (SULT2A1) using HepaRG (AID 2283531); settings: mRNA level, 48 h; actives raise or lower the signal
Procedure, shortened: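 Gene-expression endpoint in a human liver cell line: SULT2A1 mRNA change after 48 h chemical treatment, curves fitted in both directions relative to 0.5% DMSO vehicle. Concentrations spanned eight half-log steps from 100 uM.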

[11] = read-out: Transforming Growth Factor (TGFA), TGFA (gene 7039); assay: LTEA_HepaRG_TGFA: Life Technologies and Expression Analysis (LTEA) Assay for Transforming Growth Factor (TGFA) using HepaRG (AID 2283532); settings: mRNA level, 48 h; actives raise or lower the signal
Procedure, shortened: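 Differentiated human HepaRG cells, plated 48 h then switched to serum-free induction medium, were exposed in duplicate for 48 h to 8-point half-log series from 100 uM in 0.5% DMSO. TGFA mRNA measured by qRT-PCR, normalized to ACTB/GAPDH/POLR2A, bidirectional fit versus DMSO.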

[12] = read-out: Transforming Growth Factor (TGFB1), TGFB1 (gene 7040); assay: LTEA_HepaRG_TGFB1: Life Technologies and Expression Analysis (LTEA) Assay for Transforming Growth Factor (TGFB1) Transporter using HepaRG (AID 2283533); settings: mRNA level, 48 h; actives raise or lower the signal
Procedure, shortened: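 Eight-point concentration-response (max 100 uM, half-log) in HepaRG under serum-free induction conditions, 48 h. TGFB1 mRNA by qRT-PCR, housekeeping-normalized.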

TIMP1, TIMP1 (gene 7076) = assay: LTEA_HepaRG_TIMP1: Life Technologies and Expression Analysis (LTEA) Assay for TIMP1 using HepaRG (AID 2283534); settings: mRNA level, 48 h; actives raise or lower the signal
Procedure, shortened: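 TIMP1 induction or repression in HepaRG cells after 48 h chemical exposure (eight concentrations, highest 100 uM), assessed by normalized qRT-PCR with bidirectional fitting to DMSO controls.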

[13] = read-out: Tumor necrosis factor receptor 1 (TNFRSF1A), TNFRSF1A (gene 7132); assay: LTEA_HepaRG_TNFRSF1A: Life Technologies and Expression Analysis (LTEA) Assay for Tumor necrosis factor receptor 1 (TNFRSF1A) using HepaRG (AID 2283535); settings: mRNA level, 48 h; actives raise or lower the signal
Procedure, shortened: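 Assay uses 48 h chemical treatment of differentiated HepaRG monolayers, tested in duplicate at eight concentrations from 100 uM downward in 0.5% DMSO. mRNA is normalized to ACTB, GAPDH and POLR2A, with induction or suppression fitted relative to vehicle.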

[14] = read-out: Thyroid Hormone Responsive (THRSP), THRSP (gene 7069); assay: LTEA_HepaRG_THRSP: Life Technologies and Expression Analysis (LTEA) Assay for Thyroid Hormone Responsive (THRSP) using HepaRG (AID 2283536); settings: mRNA level, 48 h; actives raise or lower the signal
Procedure, shortened: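 Differentiated human HepaRG cells were exposed in duplicate for 48 h in serum-free induction medium to eight concentrations (top 100 uM, half-log steps, 0.5% DMSO). Expression was quantified by TaqMan qRT-PCR, normalized to ACTB, GAPDH and POLR2A, with bidirectional fitting against DMSO.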

[15] = read-out: UDP glucuronosyltransferase (UGT1A1), UGT1A1 (gene 54658); assay: LTEA_HepaRG_UGT1A1: Life Technologies and Expression Analysis (LTEA) Assay for UDP glucuronosyltransferase (UGT1A1) using HepaRG (AID 2283538); settings: mRNA level, 48 h; actives raise or lower the signal
Procedure, shortened: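 Human liver HepaRG cultures receive test chemical for 48 h, up to 100 uM in 0.5% DMSO, with phenobarbital induction controls. UGT1A1 mRNA is measured by qRT-PCR and normalized to ACTB, GAPDH and POLR2A.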

[16] = read-out: UDP glucuronosyltransferase (UGT1A6), UGT1A6 (gene 54578); assay: LTEA_HepaRG_UGT1A6: Life Technologies and Expression Analysis (LTEA) Assay for UDP glucuronosyltransferase (UGT1A6) using HepaRG (AID 2283539); settings: mRNA level, 48 h; actives raise or lower the signal
Procedure, shortened: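 Measures mRNA change in HepaRG hepatic cells exposed 48 h to chemicals (eight-point, maximum 100 uM, 0.5% DMSO vehicle) in serum-free induction medium. Expression normalized to endogenous controls; DMSO served as negative control and baseline.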

[17] = read-out: X-box binding protein 1 (XBP1), XBP1 (gene 7494); assay: LTEA_HepaRG_XBP1: Life Technologies and Expression Analysis (LTEA) Assay for X-box binding protein 1 (XBP1) using HepaRG (AID 2283540); settings: mRNA level, 48 h; actives raise or lower the signal
Procedure, shortened: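 Eight concentrations (half-log, highest 100 uM, 0.5% DMSO) tested in duplicate on HepaRG cells over 48 h in serum-free induction medium; qRT-PCR of XBP1 normalised to ACTB, GAPDH, POLR2A.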

[18] = LTEA_HepaRG_LDH_cytotoxicity: Cytotoxicity Assessment in the Life Technologies and Expression Analysis (LTEA) Assay (AID 2283563; active means hit-call score of the fitted dose curve at least 0.9, where 1 is the maximum;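 further: LDH activity released into spent culture medium as a marker of cell death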)
Procedure, shortened: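 Spent-medium LDH after 48 h chemical exposure of HepaRG cells in serum-free induction medium; eight concentrations, half-log dilutions from 100 uM, duplicate wells, fitted upward relative to 0.5% DMSO.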

Measured: AC50

Sequence of Signal transducer and activator of transcription 3 (Homo sapiens) (P40763 whole entry, looked up): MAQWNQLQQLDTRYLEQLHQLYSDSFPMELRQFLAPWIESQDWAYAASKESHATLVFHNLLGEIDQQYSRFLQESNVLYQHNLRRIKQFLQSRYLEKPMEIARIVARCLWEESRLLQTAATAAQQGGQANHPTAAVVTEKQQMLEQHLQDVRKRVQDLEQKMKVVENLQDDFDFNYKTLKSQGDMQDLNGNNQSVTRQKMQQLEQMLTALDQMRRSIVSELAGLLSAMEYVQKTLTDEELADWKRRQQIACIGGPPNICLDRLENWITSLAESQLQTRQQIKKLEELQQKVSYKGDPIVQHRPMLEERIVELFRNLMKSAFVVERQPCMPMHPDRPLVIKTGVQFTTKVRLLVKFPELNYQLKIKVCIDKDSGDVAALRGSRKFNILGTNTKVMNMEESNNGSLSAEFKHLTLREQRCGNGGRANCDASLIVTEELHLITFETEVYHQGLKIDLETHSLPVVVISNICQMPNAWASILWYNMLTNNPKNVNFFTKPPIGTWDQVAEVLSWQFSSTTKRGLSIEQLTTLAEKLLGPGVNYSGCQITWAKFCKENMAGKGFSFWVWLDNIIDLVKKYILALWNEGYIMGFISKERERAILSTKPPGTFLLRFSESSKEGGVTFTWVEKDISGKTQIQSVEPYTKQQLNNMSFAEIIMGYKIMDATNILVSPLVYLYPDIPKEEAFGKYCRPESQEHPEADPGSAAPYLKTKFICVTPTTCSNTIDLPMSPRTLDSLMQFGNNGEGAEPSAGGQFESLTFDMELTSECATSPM
Sequence of Nuclear factor erythroid 2-related factor 2 (Homo sapiens) (Q16236 whole entry, looked up): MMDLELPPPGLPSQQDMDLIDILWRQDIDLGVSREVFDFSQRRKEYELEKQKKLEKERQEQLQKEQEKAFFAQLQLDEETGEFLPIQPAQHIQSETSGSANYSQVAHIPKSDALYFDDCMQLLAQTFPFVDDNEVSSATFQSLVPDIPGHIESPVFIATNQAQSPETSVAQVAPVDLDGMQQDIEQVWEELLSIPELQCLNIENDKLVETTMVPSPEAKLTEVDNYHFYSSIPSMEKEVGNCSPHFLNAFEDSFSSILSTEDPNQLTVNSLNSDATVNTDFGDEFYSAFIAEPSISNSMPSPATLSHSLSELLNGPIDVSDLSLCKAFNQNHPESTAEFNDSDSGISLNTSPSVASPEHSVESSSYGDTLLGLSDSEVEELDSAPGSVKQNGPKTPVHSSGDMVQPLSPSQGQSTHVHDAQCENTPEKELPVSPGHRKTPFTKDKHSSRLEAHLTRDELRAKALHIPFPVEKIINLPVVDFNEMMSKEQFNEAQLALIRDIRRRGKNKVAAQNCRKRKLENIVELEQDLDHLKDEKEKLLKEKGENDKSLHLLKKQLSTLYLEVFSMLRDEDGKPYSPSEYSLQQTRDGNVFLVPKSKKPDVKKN

N#Cc1nn(-c2c(Cl)cc(C(F)(F)F)cc2Cl)c(N)c1S(=O)C(F)(F)F (centres undefined)
inactive: [2] | [7] | [8] | [12] | [13]
active: [1] 11.5 µM | [3] 19.6 µM | [4] 23.1 µM | [5] 81.6 µM | [6] 83 µM | [9] 36.2 µM | [10] 50.2 µM | [11] 33.2 µM | TIMP1, TIMP1 (gene 7076) 66.7 µM | [14] 27.3 µM | [15] 37.6 µM | [16] 44.8 µM | [17] 68.6 µM | [18] 34.2 µM
